Experimental findings from PubChem BioAssay AID1850 (Southern Research Specialized Biocontainment Screening …, 2009) are described below.

By inhibition is commonly meant the relative decrease from the control value, in per cent.

The whole screen tested about 310,000 compounds, of which about 1,000 (0.32%) were called active. How the calls were made is not given here. Not all results are given here. Measured potencies and affinities stand elsewhere.

The assay in a line: Inhibition of PhoP regulon, Salmonella typhi GFP reporter cells, confirmation, 4 h (AID 1850).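 Further: 0% = induced wells with vehicle and 100% = uninduced wells.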 The settings on record: Salmonella Typhi PhoP-promoter GFP reporter, fluorescence, at 50 µM, stronger effect = higher value.
Regarding `COc1ccc(CCC(=O)NCCS(=O)(=O)N2CCN(c3ccc(F)cc3)CC2)cc1`, the inhibition is 3.06% (inactive).
In the case of `O=C(c1ccccc1)N1N=C(C(F)(F)F)CC1(O)c1ccc(F)cc1` (stereo unspecified) it was -5.13% (inactive); in that of `CCOC(=O)c1ccc(S(=O)(=O)N2CCN(C(=O)CSc3nc4ccccc4o3)CC2)cc1`, 1.15% (inactive).
The same measure for `CC(=O)c1c(C(C)=O)c(C)n(NC(=O)c2ccc(Cl)cc2)c1C`: 2.98% (inactive); for `CN(C)C1=NCC(CSC(=N)N)S1` (stereo unspecified): -1.53% (inactive); for `CCOc1ccc(N2CC(C(=O)Nc3ccc4c(c3)OCO4)CC2=O)cc1` (stereo unspecified): 2.26% (inactive).
`Cc1ccc(C(=O)Nc2nnc(S(=O)(=O)N3CCC(C)CC3)s2)cc1`: the inhibition is 4.17% (inactive).
In the case of `O=C(COC(=O)c1ccc(Cl)c(S(=O)(=O)N2CCCC2)c1)NC1CCCCC1` it was 5.96% (inactive); in that of `CCOc1ccc(Nc2cc(C)c3ccccc3n2)cc1`, 10.8% (inactive); in that of `Cc1c2ccccc2nc2ccccc12`, -14.3% (inactive).
Turning to `CCOc1ccc(Nc2nc3ccccc3c(=O)s2)cc1`, the inhibition is 10.5% (inactive).
Take `COc1c2ccccc2c(OC)c2ccccc12`: the inhibition is -8.01% (inactive).
In the case of `CCOC(=O)C(Cc1ccccc1)NC(=O)CNC(=O)CNC(=O)OCc1ccccc1` (stereo unspecified) it was 4.1% (inactive).
Take `CC1CCCCN1C(=O)COC(=O)c1cc([N+](=O)[O-])ccc1N` (stereo unspecified): the inhibition was 0.19% (inactive).
In the case of `COCCN(C(=O)COC(=O)CC1CCCCC1)c1c(N)n(Cc2ccccc2)c(=O)[nH]c1=O` it was -6.56% (inactive); in that of `COc1ccc(/C=C(\NC(=O)c2ccco2)C(=O)NCCc2nc3ccccc3[nH]2)cc1`, 4.61% (inactive).
The same measure for `Cc1cc(N(CCCl)CCCl)ccc1/C=N/N=C(\N)c1cnccn1`: 1.24% (inactive); for `CC(C)(C)c1ccc(C(=O)NCC(=O)OCC(=O)Nc2nc(-c3ccc(F)cc3)cs2)cc1`: 6.97% (inactive).
The same measure for `Cc1ccc(C)c2[nH]c(=O)c(CN(CC3CCCO3)S(=O)(=O)c3ccc4c(c3)OCCO4)cc12` (stereo unspecified): -7.59% (inactive).
Take `NC(=O)CN1CCN(CCN2C(=O)c3cccc4cccc(c34)C2=O)CC1`: the inhibition was 10.1% (inactive).
In the case of `CCN(CC)CCN1C(=O)c2cccc3cc(N)cc(c23)C1=O` it was 6.76% (inactive).
As to `CC(C)(C)c1ccc(OCCCN2CCCC2)cc1`, the inhibition was -5.11% (inactive).
In the case of `CC(C)(c1ccccc1)c1ccc(OCCN2CCOCC2)cc1` it was -18% (inactive); in that of `COCCNCCCOc1ccc(C(C)(C)c2ccccc2)cc1`, 3.55% (inactive); in that of `COCCCNCCCOc1ccc(C(C)(C)c2ccccc2)cc1`, 0.01% (inactive).
For the compound `CC1CCN(CCCCOc2ccc(C(C)(C)C)cc2)CC1`, the inhibition was -0.73% (inactive).
The same measure for `Cc1ccc(OCCCCCCN2CCNCC2)cc1`: 11.8% (inactive).
The same measure for `Cn1c(SCC(=O)Nc2ccc3c(c2)OCCO3)nnc1-c1ccccn1`: -2.36% (inactive).
For `COCCNc1c([N+](=O)[O-])c(=O)n(-c2ccccc2)c2ccccc12`, the inhibition is -1% (inactive).
Take `Cn1c(N)c(N2CCN(c3ccccc3)CC2)c(=O)[nH]c1=O`: the inhibition is -2.5% (inactive).
On to `O=C(COC(=O)CCC(=O)c1ccc(F)cc1)NCc1ccco1`, for which the inhibition is 11.3% (inactive).
The same measure for `COC(=O)c1sc2ccccc2c1NC(=O)c1ccc(S(=O)(=O)N2CCCCC2)cc1`: 10.9% (inactive); for `CN(CCOc1ccc(Cl)cc1)C(=O)C1CCN(C(=O)c2ccc(Cl)cc2)CC1`: -3.38% (inactive); for `CCCC(=O)NC(c1ccco1)c1cc(Cl)c2cccnc2c1O` (stereo unspecified): -13.5% (inactive).
In the case of `CC(C)C(=O)NC(c1cccs1)c1cc([N+](=O)[O-])c2cccnc2c1O` (stereo unspecified) it was -8.78% (inactive).
In the case of `CC(=O)NC(c1ccccc1)c1cc([N+](=O)[O-])c2cccnc2c1O` (stereo unspecified), the inhibition was 0.16% (inactive).
The same measure for `CCCC(=O)NC(c1cccs1)c1cc([N+](=O)[O-])c2cccnc2c1O` (stereo unspecified): -5.59% (inactive).
The same measure for `COc1ccc(S(=O)(=O)N2CCOCC2)cc1N=Nc1sc(N)nc1-c1ccccc1`: 0.93% (inactive); for `CCCCOC(=O)C1CCCC(C(=O)OCCCC)N1` (stereo unspecified): 2.58% (inactive); for `CCCCCCCCCCOC(=O)C[N+](C)(C)C/C=C(/C)Cl`: -3.67% (inactive).
In the case of `CCCCCOC(=O)CC(C(=O)OCCCCC)N1CCCCC1` (stereo unspecified) it was 1.36% (inactive).
For `CCCCCCCCOC(=O)C[N+](C)(C)C/C=C(/C)Cl`, the inhibition is -1.52% (inactive).
In the case of `CC12CN3CCN(CC(C3)/C1=N/NC(=O)Nc1ccccc1)C2` it was 3.04% (inactive).
`CCOc1ccc(NC(=O)CN(C)C(=O)c2cn3ccccc3n2)cc1OCC`: the inhibition was -2.5% (inactive).
In the case of `O=C(c1ccc(F)cc1)C1CCN(C(=S)Nc2ccc(F)cc2)CC1` it was 1.13% (inactive); in that of `C/C(=N\NC(=O)c1nnn(-c2nonc2N)c1-c1ccc2c(c1)OCO2)c1ccccc1`, -37.7% (inactive); in that of `CC1CC(C)CN(CCOc2cccc(Cl)c2Cl)C1` (stereo unspecified), -0.58% (inactive).
In the case of `CC1CN(CCOc2ccc(Cl)cc2Cl)CC(C)O1` (stereo unspecified) it was 10.8% (inactive); in that of `CC1CC(C)CN(S(=O)(=O)N2CCCC(C(=O)NCCc3ccccc3)C2)C1` (stereo unspecified), 6.06% (inactive).
Take `NS(=O)(=O)c1ccc(CCNC(=O)c2cc([N+](=O)[O-])ccc2N2CCCCC2)cc1`: the inhibition is 7.9% (inactive).
On to `O=C(CCc1ccc(S(=O)(=O)N2CCOCC2)cc1)N1CCN(Cc2ccc3c(c2)OCO3)CC1`, for which the inhibition was -0.09% (inactive).
Consider `CCN1CCN(CCNC(=O)c2ccc3c(c2)N(Cc2ccc(F)cc2)C(=O)c2ccccc2S3=O)CC1` (stereo unspecified), for which the inhibition was -3.27% (inactive).
In the case of `CCN1CCN(CCNC(=O)c2ccc(/C=C3/Sc4ccccc4N(Cc4cccc(Cl)c4)C3=O)cc2)CC1` it was 47.7% (inactive).
Turning to `Cc1ccc(C(=O)Nc2cccc(C(=O)NC3CCCCC3)c2)cc1`, the inhibition is 7.56% (inactive).
With `CCOC(=O)c1c(C)c(-c2ccccc2)n(CC(=O)N2CCN(C)CC2)c1C`, the inhibition is -2.34% (inactive).
The same measure for `O=C1Nc2ccccc2Nc2ccc([N+](=O)[O-])cc21`: -12.2% (inactive).
In the case of `O=C1Nc2ccccc2C1=Nc1cccc([N+](=O)[O-])c1` it was 6.17% (inactive); in that of `COc1ccccc1OCc1ccc(C(=O)NCc2ccco2)o1`, -2.77% (inactive); in that of `COc1ccc2cc(C(=O)N/N=C/c3sc4ccccc4c3O)ccc2c1`, -4.14% (inactive).
The same measure for `O=C(N/N=C/c1ccccc1O)c1cccc2ccccc12`: 3.31% (inactive).
Consider `COc1ccc(C(=O)N/N=C/c2c[nH]c3ccccc23)cc1`, for which the inhibition was 4.58% (inactive).
As to `O=C(N/N=C/c1sc2ccccc2c1O)c1ccccc1`, the inhibition was -3.49% (inactive).
For `Cc1ccc(CN2CCCN(Cc3ccc(F)cc3Cl)S2(=O)=O)cc1`, the inhibition was 0.28% (inactive).
In the case of `O=C(O)C1CC(O)CN1c1nc(Cl)ccc1[N+](=O)[O-]` (stereo unspecified) it was 4.36% (inactive).
Consider `O=C1CC2(CCCC2)Oc2ccccc21`, for which the inhibition was 9.18% (inactive).
The same measure for `CC(C)Nc1cc(C(C)(C)C)nc2c(-c3ccccc3)cnn12`: 0.99% (inactive).
Take `CC(C)(C)c1cc(NCCCn2ccnc2)n2ncc(-c3ccccc3)c2n1`: the inhibition was 12.3% (inactive).
Regarding `CC(C)(C)c1cc(NCc2ccccn2)n2ncc(-c3ccc(Cl)cc3)c2n1`, the inhibition was -9.09% (inactive).
Take `CC(C)(C)c1cc(NCCCn2ccnc2)n2ncc(-c3ccc(Cl)cc3)c2n1`: the inhibition was -8.35% (inactive).
Turning to `COC(=O)[C@@H](NC(=O)N1CCC(Cc2ccccc2)CC1)C(C)C`, the inhibition was -13.1% (inactive).
The same measure for `CC(C)C(C(=O)NCC1CCCO1)N(C(=O)CNS(=O)(=O)c1ccc(F)cc1)C1CCCCC1` (stereo unspecified): -5.01% (inactive).
Consider `Cc1cccc(C)c1NC1=NC(C)(C)N=C(N)N1`, for which the inhibition is -2.14% (inactive).
Consider `Cc1cccc(NC2=NC(C)(C)N=C(N)N2)c1`, for which the inhibition is -5.24% (inactive).
The same measure for `Cc1ccccc1NC1=NC(C)(C)N=C(N)N1`: 2.17% (inactive).
Take `CC1(C)N=C(N)NC(Nc2ccccc2)=N1`: the inhibition is 3.29% (inactive).
The same measure for `CCCCC(=O)N/N=C/c1ccc(N2CCOCC2)c([N+](=O)[O-])c1`: 5.66% (inactive); for `O=C(c1cc(Cl)cc(Cl)c1)N1CCN(c2cc(C(F)(F)F)nc3ccccc23)CC1`: 0.46% (inactive).
In the case of `CN1N=C(C(C)(C)C)CC1=O`, the inhibition is -12.7% (inactive).
In the case of `OCCC1CN(Cc2nc3ccccc3[nH]2)CCN1C1CCCC1` (stereo unspecified) it was 3.25% (inactive); in that of `COc1cc(C(=O)ON=C2C=C(C)C(=O)C(C)=C2)cc(OC)c1OC`, -6.42% (inactive); in that of `COc1cc(C(=O)O/N=C2/C=C(C)C(=O)C=C2C)cc(OC)c1OC`, -6.02% (inactive).
In the case of `CCc1ccccc1N(CC(=O)N1CCCC1)S(C)(=O)=O` it was 6.01% (inactive).
On to `CCNc1c2c(nc3ccccc13)CC(C)(C)CC2=O`, for which the inhibition was -3.19% (inactive).
In the case of `Cc1c2c(nc3ccccc13)CC(C)(C)CC2=O` it was -15.3% (inactive).
The same measure for `CCC(=NCc1cccnc1)c1c(O)n(-c2ccc(C)cc2)c(=O)[nH]c1=O`: -4.52% (inactive); for `O=C(COc1ccc2c3c(c(=O)oc2c1)CCC3)N[C@@H](CSCc1ccccc1)C(=O)O`: 11.7% (inactive); for `N#C/C(=C\c1cc(O)c(O)c(O)c1)C(N)=O`: 5.26% (inactive).
In the case of `CCOC(=O)c1ccc(CNCc2ccccc2)cc1` it was -2.61% (inactive).
With `CCOC(=O)c1ccc(CNCc2ccc(C)cc2)cc1`, the inhibition is -2.32% (inactive).
Take `Cc1noc(C)c1COc1ccc(C(=O)N2CCN(S(=O)(=O)c3ccc(Cl)cc3)CC2)cc1`: the inhibition is -8.91% (inactive).
For `CSc1ccccc1NC(=O)CN(C)C(=O)CCc1c[nH]c2ccccc12`, the inhibition is 2.89% (inactive).
In the case of `CNCCCOc1ccc(Cl)cc1C(C)(C)C`, the inhibition was 18.7% (inactive).
As to `CC(C)(C)c1ccc(OCCON2C(=O)CCC2=O)c(Cl)c1`, the inhibition is 10.3% (inactive).
In the case of `CCCCNC(=O)c1cccc(NC(=O)C(=O)c2ccccc2NC(C)=O)c1` it was 0.04% (inactive); in that of `COc1ccc(-c2csc(N=C(N)N)n2)cc1`, 4.34% (inactive); in that of `Cc1ccc(-c2csc(N=C(N)N)n2)cc1`, 3.62% (inactive).
